Results on three compounds are retold here after PubChem BioAssay (NCATS).

Inconclusive results are not listed. Active and inactive are the calls of the source. Unless noted, the call rests on the fitted dose curve; in most records, active means well fitted curve in the direction sought with a large enough effect; inconclusive means small, poorly fitted or top-dose-only effect, or another doubt; inactive means no such curve, though single readings can be large; an effect the other way counts as inactive or inconclusive.

Experiment [1] addresses Cytochrome P450 3A4 (Homo sapiens) (UniProt P08684). Put plainly: qHTS Assay for Activators of Cytochrome P450 3A4 (AID 885). Further: nearly all actives have a fitted effect of over 65% in size. In a few lines:
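Human CYP3A4 dealkylates Luciferin-PPXE to luciferin, which luciferase detection converts to light. Substrate was at its KM (25uM), buffer 200mM KPO4, reaction 60 min at RT.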

The nature of experiment [2]: qHTS Assay for Lipid Storage Modulators (AID 1519; calls by dose curve; on activity change, negative = inhibition: on the % scale 0 is the no-effect control and ±100 the full control effect). The note with it: Drosophila S3 cells, BODIPY lipid droplet/cell ratio, laser cytometry, cells loaded with oleic acid. In a few lines: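 Cells seeded at 5,000 per well were treated with compounds over a concentration series and loaded with oleic acid (400 uM, as added). Lipid droplet fluorescence (488 nm excitation, 500-530 nm channel) was read by laser-scanning cytometry and normalized to 20 uM Triacsin C.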
On the technique in general: Quantitative high-throughput screening tests each substance at several concentrations.

Experiment [3] has as its target Furin (Homo sapiens) (UniProt P09958). Put plainly: Furin counterscreen qHTS for Zika virus inhibitors (AID 1347149). Further: nearly all actives have a fitted effect of over 70% in size. Further: potency means the concentration at half of the fitted maximal effect.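 On activity change, negative = inhibition: purified recombinant full-length human furin enzyme at 5 nM; fluorescence gain from furin cutting a BOC-RVRR-AMC peptide substrate over 15 min; top concentration of the series differs between compounds; plate controls were no-inhibitor control for no effect and no-enzyme control for full effect.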 In short, it runs like this: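 Counterscreen measures cleavage of 2 microM BOC-RVRR-AMC, below its ~15 microM Km, by 5 nM full-length human furin at pH 7.0 after a 15-min compound preincubation. Inhibition derives from the 15-min fluorescence increase at 37C.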
(In general: The purpose of a counterscreen is to sort out artefacts and off-target activity.)

Experiment [4] is described as follows: Confirmatory screen GU Rhodamine qHTS for Zika virus inhibitors qHTS (AID 1347157). Further: nearly all actives have a fitted effect of over 70% in size. Further: potency means the concentration at half of the fitted maximal effect.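 On activity change, negative = inhibition: plate controls were no-inhibitor wells for no effect and no-enzyme wells for full effect.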 In a few lines:
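Percent inhibition derives from the 15-min fluorescence change (ex 480, em 540 nm), normalized to no-enzyme and no-inhibitor wells. Reactions contained 25 nM NS2B-NS3 complex and 1.5 microM substrate in 10 mM Tris-HCl pH 8.0.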

Experiment [5] is described as follows: Confirmatory screen NINDS Rhodamine qHTS for Zika virus inhibitors (AID 1347161). Further: nearly all actives have a fitted effect of over 60% in size. Further: potency means the concentration at half of the fitted maximal effect.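 On activity change, negative = inhibition: purified Zika NS2B-NS3 protease with linked NS2B cofactor domain and Rhodamine110 peptide substrate; plate controls were no-inhibitor control for no effect and no-enzyme control for full effect.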 In short, it runs like this: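 In 10 mM Tris-HCl pH 8.0 containing 0.01% Tween 20, linked NS2B-NS3 protease (25 nM final) is exposed to test compounds for 15 min. Cleavage of 1.5 microM Rhodamine110 substrate is tracked by fluorescence over 15 min.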
Experiment [6] deals with Zika virus NS2B-NS3 protease (linked). Put plainly: 384 well plate NINDS AMC confirmatory qHTS for Zika virus inhibitors (AID 1347163). Further: potency means the concentration at half of the fitted maximal effect; nearly all actives have a fitted effect of over 50% in size. In a few lines: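 Fluorescence at 355/460 nm was read after 25 minutes of cleavage of 30 microM Ac-VKTGKR-AMC at room temperature, in the dark. Before substrate addition, compounds (up to 1 mM final) sat ~15 minutes with 5, 30 or 60 nM linked protease. Signals were normalized to no-enzyme and no-inhibitor wells.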

Experiment [7] is described as follows: Tertiary RLuc qRT-PCR qHTS assay for Zika virus inhibitors (AID 1347169). Further: top concentration of the series differs between compounds; on the % scale 0 is the no-effect control and ±100 the full control effect; nearly all actives have a fitted effect of over 55% in size. In short, it runs like this:
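Vero cells (1,000 per well) plated overnight at 37 degrees C, treated with compound in DMSO, then infected with recombinant ZIKV-RLuc (Cambodian) at MOI 1-2 for 48-72 hrs. Live-cell Renilla luciferase substrate added; luminescence read after 1-1.5 hrs.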
(In general: Quantitative PCR measures a nucleic acid by following its amplification.)

Chain of Furin (Homo sapiens) (P09958 whole entry, looked up): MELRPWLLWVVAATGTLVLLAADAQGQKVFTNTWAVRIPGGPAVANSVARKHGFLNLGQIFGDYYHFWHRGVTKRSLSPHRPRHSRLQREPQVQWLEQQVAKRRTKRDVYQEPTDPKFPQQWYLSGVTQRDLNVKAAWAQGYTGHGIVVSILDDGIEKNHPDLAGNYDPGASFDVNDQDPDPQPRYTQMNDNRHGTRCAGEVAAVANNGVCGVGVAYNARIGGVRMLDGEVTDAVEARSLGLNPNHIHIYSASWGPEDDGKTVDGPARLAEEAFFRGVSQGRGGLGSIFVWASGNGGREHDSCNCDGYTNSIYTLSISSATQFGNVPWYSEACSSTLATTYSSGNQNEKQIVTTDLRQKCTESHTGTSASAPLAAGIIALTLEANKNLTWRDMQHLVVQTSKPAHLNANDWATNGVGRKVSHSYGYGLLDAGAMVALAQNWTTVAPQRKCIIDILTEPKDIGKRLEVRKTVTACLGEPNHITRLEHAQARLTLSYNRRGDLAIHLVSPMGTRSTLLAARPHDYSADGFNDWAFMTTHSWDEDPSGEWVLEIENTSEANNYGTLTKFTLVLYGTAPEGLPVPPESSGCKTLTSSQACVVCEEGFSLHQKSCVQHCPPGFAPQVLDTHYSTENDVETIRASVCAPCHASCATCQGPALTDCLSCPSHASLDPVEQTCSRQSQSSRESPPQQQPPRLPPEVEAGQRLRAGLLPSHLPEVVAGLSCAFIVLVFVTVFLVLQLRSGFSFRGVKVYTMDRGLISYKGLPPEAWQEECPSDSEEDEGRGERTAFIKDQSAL
Chain of Cytochrome P450 3A4 (Homo sapiens) (P08684 whole entry, looked up): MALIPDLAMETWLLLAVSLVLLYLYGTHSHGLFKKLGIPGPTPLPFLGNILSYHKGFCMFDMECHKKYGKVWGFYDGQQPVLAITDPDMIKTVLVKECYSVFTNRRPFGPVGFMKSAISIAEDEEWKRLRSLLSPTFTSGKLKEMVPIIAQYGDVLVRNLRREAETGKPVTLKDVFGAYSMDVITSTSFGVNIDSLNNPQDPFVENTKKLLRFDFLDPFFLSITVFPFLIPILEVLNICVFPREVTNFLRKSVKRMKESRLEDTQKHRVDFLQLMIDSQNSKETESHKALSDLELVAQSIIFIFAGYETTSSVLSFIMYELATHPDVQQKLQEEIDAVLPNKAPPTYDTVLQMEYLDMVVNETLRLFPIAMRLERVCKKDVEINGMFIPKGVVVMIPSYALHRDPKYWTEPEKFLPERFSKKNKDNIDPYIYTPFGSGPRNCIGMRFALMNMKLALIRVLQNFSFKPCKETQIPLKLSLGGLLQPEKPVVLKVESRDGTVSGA

Regarding `COc1ccc(-c2cc(=O)c3c(O)cc(O)c(-c4cc(-c5cc(=O)c6c(O)cc(O)cc6o5)ccc4OC)c3o2)cc1`, the Potency result in experiment [1], in experiment [3] and in experiment [7] was “inactive” throughout. Further, the activity change, negative = inhibition in experiment [2] (at 57.5 µM (top of the series)) was 6.01% (inactive). Moreover, the max response in experiment [2] (measured here: cell count channel max response) was -20.7%; in experiment [2] (measured here: lipid channel max response) it was -15.6%. Further, the Potency in experiment [4] was 25.1 µM (active); in experiment [5] it was 25.1 µM (active); in experiment [6] it was 112 µM (active).
On to `O=C(COc1ccccc1F)Nc1ccccc1C(=O)OCc1cc(=O)n2nc(C3CC3)sc2n1`, for which the Potency result in experiment [3], in experiment [4] and in experiment [5] was “inactive” each time.
Take `CC(C)OC(=O)c1ccc(NC(=O)CSc2nc(-c3cccs3)cc(C(F)(F)F)n2)cc1`: the Potency in experiment [3] is 52.7 µM (active). For the same compound, the Potency result in experiment [4], in experiment [5] and in experiment [7] was “inactive” throughout.
